PD-1 reversal: activators reversing PD-1 mediated T-cell inhibition. primary human CD4 T cells, PD-L1 beads, CellTiter-Glo 96 h. activation, % (no concentration beside the values). 29,000 tested, under 10 active; call rule not given here;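 further: 0% = median vehicle wells and 100% = positive control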
Hedgehog inh: blocks Sonic Hedgehog signaling; Shh-LIGHT2 Gli-luciferase reporter, 30 h; inhibition, % (no concentration beside the values); actives 2.1% (n = 22,000); AID 2313;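 active means mean inhibition across valid replicates above about 65%, limit read from the data; inconclusive means mean under the limit, yet half or more replicates past it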;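 further: pathway switched on by Shh-conditioned medium diluted 1 in 25 in low serum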
NOMO-1 viab: STK33 inhibitor candidate reducing NOMO-1 cell viability; actives 7.5% (n = 37,000); AID 2330; NOMO-1 AML viability, CellTiter-Glo luminescence, 72 h; inhibition, % (no concentration beside the values); in the data active means inhibition above about 80%; inconclusive means no clear call, values can overlap the other calls
* hit, by the source's call; ? = inconclusive; nt = no result shown. Hits are enriched below; roughly 7.7% of the tested compounds scored in any of these assays.

SMILES	PD-1 reversal	Hedgehog inh	NOMO-1 viab
COc1cc(NC(=O)COc2ccc(C)c(C)c2)ccc1NC(=O)c1ccccc1Cl	2	nt	26
C[C@@H]1CN([C@H](C)CO)C(=O)c2cccc(NC(=O)Nc3ccc(C(F)(F)F)cc3)c2O[C@H]1CN(C)Cc1ccc(C(F)(F)F)cc1	-5	-9	?
COC(=O)C1=C(N)C(C(=O)OC)=c2s/c(=C/c3ccccc3)c(=O)n2C1c1ccccc1 (configuration not stated)	5	-47	30
CSC(SC)=C(C#N)C(=O)c1cccc(C(F)(F)F)c1	-2	-6	123*
COc1ccc(CN(C)C[C@H]2Oc3ccc(NC(=O)Nc4ccc(C(F)(F)F)cc4)cc3CC(=O)N([C@H](C)CO)C[C@H]2C)cc1	-3	12	127*
NC(=O)C(Cc1ccccc1)NS(=O)(=O)c1ccc2oc3ccccc3c2c1 (configuration not stated)	-1	nt	17
O=S(=O)(CCc1nnc(-c2ccccc2)o1)c1ccc(Cl)cc1	nt	nt	0
O=C(Nc1ccccc1)c1cc([N+](=O)[O-])ccc1Cl	-20	22	118*
O=C(CSc1nc(Nc2ccccc2)nc(N2CCOCC2)n1)N1CCc2ccccc21	nt	nt	20
CC1(C)N=C(NC(=O)NC(=O)c2ccccc2Cl)N(c2ccccc2)O1	-1	-30	2
COc1cccc(OC)c1C(=O)NC(=S)Nc1cccc(-c2nn3c(C)nnc3s2)c1	-3	nt	122*
COc1ccc(NC(=O)Nc2ccc3c(c2)CC(=O)N([C@H](C)CO)C[C@H](C)[C@H](CN(C)S(=O)(=O)c2ccc(C)cc2)O3)cc1	nt	-6	122*
COc1ccc(SC(=O)c2cc(C)n(Cc3c(Cl)cccc3Cl)n2)cc1	0	25	0
C[C@H](CO)N1C[C@H](C)[C@H](CN(C)Cc2ccc(-c3ccccc3)cc2)Oc2ccc(NC(=O)Nc3ccc(C(F)(F)F)cc3)cc2C1=O	-4	nt	92*
Cn1c(=O)c2c(nc(N3CCOCC3)n2CCCN)n(C)c1=O	nt	nt	-9
O=[N+]([O-])c1ccccc1/C=C/CN1CCN(CCO)CC1	-2	nt	4
COc1ccc(S(=O)(=O)N(C)CC(=O)Nc2ccc(Br)cc2F)cc1C	0	nt	1
C[C@@H]1CN([C@@H](C)CO)C(=O)c2cc(NC(=O)Nc3ccc(C(F)(F)F)cc3)ccc2O[C@@H]1CN(C)Cc1ccccc1	-2	33	119*
CC1CCN(C(=O)c2cc3nc(-c4ccco4)cc(C(F)(F)F)n3n2)C(C)C1 (configuration not stated)	-1	20	76
C[C@H]1CN([C@@H](C)CO)C(=O)Cc2cc(NC(=O)CCCCCC(=O)Nc3ccccc3N)ccc2O[C@H]1CN(C)Cc1ccc(Oc2ccccc2)cc1	0	nt	140*
O=C(Cn1ccc([N+](=O)[O-])n1)N1CCOCC1	1	nt	24
COc1ccc(S(=O)(=O)Nc2cccc3c2O[C@@H](CN(C)C(=O)Nc2ccc(F)cc2)[C@@H](C)CN([C@H](C)CO)C3=O)cc1	-4	1	111*
C[C@H]1CN([C@@H](C)CO)C(=O)Cc2cc(NC(=O)Nc3ccc(C(F)(F)F)cc3)ccc2O[C@@H]1CN(C)CC1CCCCC1	1	1	125*
COc1ccc(NC(=O)CSc2nc3ccc([N+](=O)[O-])cc3s2)cc1Cl	-2	nt	19
CC(O)c1nc2ccccc2n1CCCOc1ccc(Cl)cc1 (configuration not stated)	-1	nt	46
SMILES	PD-1 reversal	Hedgehog inh	NOMO-1 viab
O=C(CSc1nc(-c2ccccc2)cc(C(F)(F)F)n1)c1ccccc1	2	nt	15
COc1ccc(NC(=O)C(C)N(c2ccc(C)cc2)S(C)(=O)=O)c(OC)c1 (configuration not stated)	1	nt	7
O=C(/C=C/c1ccc(O)c(O)c1)O[C@@H]1C[C@](O)(C(=O)O)C[C@@H](O)[C@H]1O	nt	-32	16
COc1ccc(OC)c(C(C)NC(=O)Nc2ccc([N+](=O)[O-])cc2OC)c1 (configuration not stated)	2	nt	26
O=C(CN1C(=O)C2C3CC(c4ccccc4)C(C3)C2C1=O)Nc1cccc([N+](=O)[O-])c1 (configuration not stated)	-3	nt	64
C[C@@H]1CN([C@@H](C)CO)C(=O)c2cccc(NC(=O)c3ccc(-c4nccs4)cc3)c2O[C@H]1CN(C)Cc1ccc(C(F)(F)F)cc1	-4	-3	99*
CCCCN1C(=O)C(O)(CC(=O)c2ccccn2)c2ccccc21 (configuration not stated)	-1	nt	125*
Cc1cccc(C)c1NC(=O)CC(C(=O)O)N(C)C (configuration not stated)	0	nt	-12
CCOC(=O)C1CCN(C(c2cccc(Cl)c2)c2c(NC(C)=O)sc3c2CCCC3)CC1 (configuration not stated)	0	20	109*
Cc1cccc2c(C(=O)NCCN3CCOCC3)cc(-c3ccccc3Cl)nc12	nt	nt	-4
O=C(/C=C/c1ccccc1)c1ccc(O)cc1	nt	-13	105*
C=CCSc1c2c(c(C#N)c3nc4ccccc4n13)CCC2	-8	-6	59
O=C(CSc1nc2ccc([N+](=O)[O-])cc2s1)Nc1cc(Cl)cc(Cl)c1	nt	nt	75
COc1ccc(CN(C)C[C@@H]2Oc3c(NC(=O)c4ccc(-c5nccs5)cc4)cccc3C(=O)N([C@@H](C)CO)C[C@H]2C)cc1	nt	37	72
CCOC(=O)CSc1nc(Nc2ccccc2)c2cnc(N3CCOCC3)nc2n1	-3	42	112*
C[C@H]1CN([C@@H](C)CO)C(=O)Cc2cc(NC(=O)Nc3ccccc3)ccc2O[C@@H]1CN(C)Cc1ccc(Oc2ccccc2)cc1	1	14	58
C[C@H]1CN([C@@H](C)CO)C(=O)c2cccc(NC(=O)Nc3ccccc3)c2O[C@@H]1CN(C)Cc1ccc2c(c1)OCO2	-4	-17	68
COC(=O)c1ccc(NC(=O)CN(c2ccc(Cl)cc2C)S(C)(=O)=O)cc1	1	nt	5
C=C1C(=O)OC2/C=C(\CO)C(OC(C)=O)C/C=C(/C)CC(OC(=O)/C(C)=C\CO)C12 (configuration not stated)	-6	48	121*
C[C@H](CO)N1C[C@H](C)[C@H](CN(C)S(=O)(=O)c2ccc(F)cc2)Oc2c(NC(=O)Nc3cccc4ccccc34)cccc2C1=O	-3	75*	72
Cc1ccccc1-c1cc(C(=O)NCCCN2CCOCC2)c2cc(Cl)ccc2n1	-2	nt	-11
COc1cc2nc(N3CCN(C(=O)c4ccco4)CC3)nc(N)c2cc1OC	2	1	95*
Cc1ccc(OCC(=O)Nc2ccc3c(c2)oc2ccccc23)cc1[N+](=O)[O-]	0	nt	10

Screening data as filed in PubChem.
